A selection: hits, their analogues and other compounds. The true share with any hit is near 3%.
A1 inh: inhibitors of the anti-apoptotic protein A1, read as caspase activation; MEF A1-2A-BIM cells, Caspase-Glo 3/7 luminescence, 3 h; percent of clofoctol response, vehicle zero; caspase activation, % (concentration not given with the values); 330,000 compounds, 0.066% hits; AID 2462;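 active means over half of replicate activation scores above 10%, or exactly half above 10 with the replicate mean above 10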
Mot1-301 SUMO: inhibitors of SUMOylation pathway: yeast Mot1-301 growth rescue. AID 2716. 320,000 compounds, 1% hits. growth rescue, % at 18.8 µM. S. cerevisiae Mot1-301 growth rescue, ATP luminescence, 38.5C; percent above DMSO median, 100 means doubled;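 active means every valid replicate shows activation above 250% relative to neutral control wells; inactive means the rest, any valid replicate at or below 250%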
CHT inh: inhibits the human high affinity choline transporter. Q9GZV3. CHT-expressing cells, membrane potential dye, choline response; active compounds read low. B-score at 10 µM. 310,000 compounds, 0.86% hits;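 active means B-score over 3 SD under the library average, and starting fluorescence ratio not unusually high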;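 further: choline stimulus applied at its EC90 after an EC20 pre-addition; B-score computed on integrated fluorescence ratio after choline addition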
Target sequence (Q9GZV3 whole entry, looked up): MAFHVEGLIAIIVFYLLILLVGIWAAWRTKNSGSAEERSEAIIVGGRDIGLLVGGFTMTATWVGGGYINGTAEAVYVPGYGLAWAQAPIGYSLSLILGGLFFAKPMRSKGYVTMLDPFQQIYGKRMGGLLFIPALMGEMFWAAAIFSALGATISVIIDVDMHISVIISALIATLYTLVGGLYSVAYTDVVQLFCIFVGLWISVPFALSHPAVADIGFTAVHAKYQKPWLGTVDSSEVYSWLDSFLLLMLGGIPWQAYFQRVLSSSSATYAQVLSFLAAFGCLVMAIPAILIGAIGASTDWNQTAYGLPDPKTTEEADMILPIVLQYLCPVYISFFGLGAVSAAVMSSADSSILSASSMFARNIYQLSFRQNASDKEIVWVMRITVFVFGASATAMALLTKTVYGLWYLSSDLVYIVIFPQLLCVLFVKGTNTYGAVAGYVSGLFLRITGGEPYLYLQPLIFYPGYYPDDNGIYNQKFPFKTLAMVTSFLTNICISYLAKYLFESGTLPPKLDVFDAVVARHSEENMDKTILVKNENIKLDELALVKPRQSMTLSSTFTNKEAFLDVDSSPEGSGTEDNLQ
NLRP3 yeast inh: blocks the NALP3 inflammasome reconstituted in yeast; inhibition, % at 10 µM; 330,000 compounds, 0.39% hits; AID 2825; Yeast reconstituted NLRP3/ASC/caspase-1, beta-gal luminescence, 24 h;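 active means inhibition of 50% or more; inactive means inhibition below 50%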
CHT PAM: allosterically activates the human high affinity choline transporter; 310,000 compounds, 0.49% hits; Q9GZV3; AID 488977; B-score at 10 µM; CHT-expressing cells, membrane potential dye, choline EC20; active compounds read high; LV-AA mutant CHT in HEK293 cells;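 active means initial fluorescence not abnormally high and integrated response B-score, plate-corrected, over 3 SD above library mean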
NALP1 inh: inhibitors of NALP1 inflammasome in yeast. S. cerevisiae NALP1/ASC/caspase-1 growth, X-gal OD620, 72 h. inhibition, % at 10 µM. 280,000 compounds, 0.61% hits. AID 2071; in the data active means inhibition mostly above about 24%, no sharp cut-off; inactive means mostly below about 32%
CHT act confirm: confirmation of human choline transporter (CHT) activators. CHT-expressing cells, membrane potential dye fluorescence (FDSS); % of choline EC20–EC90 response window; HEK293 expressing CHT LV-AA mutant; choline added at its EC20. activation, % at 10 µM. AID 504833. 2,500 compounds, 91% hits. shares compounds with CHT PAM;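 active means primary screen active, with duplicate mean activation above negative control mean plus 3 SD, cut at about 11% in these data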
HEK293 MP dye: activity in parental HEK293 cells lacking CHT. shares compounds with CHT PAM. membrane potential dye fluorescence (FDSS); measured after EC20 choline addition. ratio readout change at 10 µM, hits read low. 2,500 compounds, 62% hits;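 active means duplicate-averaged ratio beyond 3 SD from buffer wells, up or down, though filed actives are nearly all decreases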
Numbers stand for hits; – = inactive; · = not tested or not shown.

SMILES	A1 inh	Mot1-301 SUMO	CHT inh	NLRP3 yeast inh	CHT PAM	NALP1 inh	CHT act confirm	HEK293 MP dye
COc1ccc(C2Nc3ccccc3C(=O)N2c2ccc(C)cc2)cc1Cn1nnc2ccccc21 (configuration not stated)	–	–	–	–	–	–	10.3	–
CC(C)(C)NC(=O)c1ccccc1NC(=O)C1CC(=O)N(C2CCCCC2)C1 (configuration not stated)	–	–	–	–	–	–	·	·
Cc1ccc2nc(Cl)c(/C=N/n3c(C)nnc3C)cc2c1	–	–	–	–	8.04	–	42.6	-53.5
CCOc1ccc2[nH]c(C)c(CN(C)C)c(=O)c2c1	–	–	–	–	–	–	53	-25
O=C(C1CCN(CC2CC=CCC2)CC1)N(CCc1ccccc1)Cc1ccccc1 (configuration not stated)	–	–	–	–	–	–	–	–
O=C(O)/C=C/c1cn(-c2ccccc2)nc1-c1ccccc1	–	–	–	–	–	–	·	·
C[n+]1c2n(c3ccccc31)N=C(c1ccccc1)CS2	–	–	–	–	7.1	–	58	-55
N#C/C(=C\c1c(N2CCOCC2)nc2ccccn2c1=O)C(=O)NC1CCS(=O)(=O)C1 (configuration not stated)	–	–	–	–	9.63	–	10.0	-54.1
N#CC(C#N)=c1ccc2c(c1)NC1(CCCCC1)N=2	–	–	–	–	6.38	–	51.2	-64.4
COc1cc(C(=O)OCCCN2CCCN(CCCOC(=O)c3cc(OC)c(OC)c(OC)c3)CC2)cc(OC)c1OC	–	–	–	–	9.12	·	44.5	-31
COC(=O)c1c(-c2ccc(OC)cc2)sc2ccc(OC)cc12	–	–	·	–	·	·	·	·
COc1ccc(S(=O)(=O)N2CCCCCC2)cc1C(=O)N1CCCC(C(F)(F)F)C1 (configuration not stated)	–	–	–	–	10	·	15	–
O=C(Nc1ccccc1C(=O)NCCCN1CCOCC1)c1cccc([N+](=O)[O-])c1	–	–	–	–	6.3	–	50	-59
CCCn1c(CN2CCN(C(=O)OCC)CC2)nc2cc(NC(=O)CC)ccc21	–	–	–	–	–	–	9.8	–
c1ccc(CN2CCC(Nc3nc(-c4cccs4)nc4ccccc34)CC2)cc1	–	–	–	–	–	–	23	-48
CCN1/C(=C/C=C/C=C/C=C/c2sc3ccccc3[n+]2CC)Sc2ccccc21	–	–	–	–	9.6	39	29	-35
Cc1ccc(C)c(C(=O)CCC(=O)Nc2ccc(N3CCN(C)CC3)cc2C)c1	–	–	·	–	·	·	·	·
COc1ccc(CN2CCc3c([nH]c4ccccc34)C2)c(OC)c1C	–	–	–	–	–	–	32.1	–
COc1cc(C(=O)c2cocc2C(=O)c2ccc3c(c2)OCO3)cc(OC)c1OC	–	–	–	·	11.2	–	25.7	–
O=C(NNC(=O)C12CC3CC(CC(C3)C1)C2)c1cnccn1	–	–	–	–	–	–	·	·
O=C(CCN1N=C(c2ccccc2)CCC1=O)NCC1COc2ccccc2O1 (configuration not stated)	–	–	–	–	–	–	·	·
CCOC(=O)c1cnc2ccc(Cl)cc2c1NCCN(C)C	–	–	–	–	–	–	26.8	-39.3
Cc1cc(C)c(C#N)c(SCc2ccccc2)n1	–	–	–	–	–	–	·	·
Cc1cc2ncn(-c3ncnc4scc(-c5ccccc5)c34)c2cc1C	–	·	–	–	8.41	–	20.6	–
CCCN(CC(=O)Nc1ccccc1C)C(=O)c1cccc(S(=O)(=O)N2CCc3ccccc3C2)c1	–	–	–	–	6.88	–	–	–
SMILES	A1 inh	Mot1-301 SUMO	CHT inh	NLRP3 yeast inh	CHT PAM	NALP1 inh	CHT act confirm	HEK293 MP dye
COCCn1c(SCC(=O)NC2CC2)nnc1-c1ccc(Cl)cc1	–	–	·	–	·	·	·	·
CCOC(=O)CC1C(=O)NCCN1C(=O)c1cc2c(=O)n3cccc(C)c3nc2s1 (configuration not stated)	–	–	–	–	6.76	–	16.7	-37.1
COc1ccc2nc(N/C(N)=N/C(=S)Nc3c(C)cccc3C)nc(C)c2c1	–	–	–	–	7.13	–	50.4	-41.4
COc1ccc(OC)c(S(=O)(=O)Nc2cc3c(cc2N2CCCC2)n(C)c(=O)c(=O)n3C)c1	–	–	–	–	7.23	–	53.0	-59.8
CN(C)/C=C/C(=O)c1ccc(Br)cc1	–	–	–	–	–	–	·	·
CCN1CCN(CC(=O)c2c(C)n(C)c3ccc(OC)cc23)CC1	–	–	–	–	–	–	53	-33
Cn1c(=O)c(=O)n(C)c2cc(N3CCOCC3)c(NS(=O)(=O)c3ccc(Br)cc3)cc21	–	–	–	–	7.07	–	52.7	-43.2
CC(=O)NS(=O)(=O)c1ccc(NC(=O)C(C)NS(=O)(=O)/C=C/c2ccccc2)cc1 (configuration not stated)	–	–	·	–	·	·	·	·
COc1ccc(Cn2nnc(C(=O)Nc3ccc(F)cc3)c2N)cc1	–	–	–	–	–	–	·	·
Cc1c(NC(=O)COc2cccc(Cl)c2Cl)c(=O)n(-c2ccccc2)n1C	–	–	–	–	–	·	·	·
CN(C)CCCNc1c2c(nc3ccccc13)CCC2	–	–	–	–	–	–	62	-66
CCN(CC)S(=O)(=O)c1cc(C(=O)OCC(=O)Nc2cccc(S(=O)(=O)N(C)C)c2)ccc1F	–	–	–	–	15	–	22	–
O=C(NNC(=S)Nc1ccc(F)cc1)c1cccc([N+](=O)[O-])c1	–	–	–	–	–	–	·	·
O=C(NCC(c1ccco1)N1CCc2ccccc2C1)c1ccc(Cl)cc1 (configuration not stated)	–	–	–	–	–	·	10.8	–
CCOC(=O)CSc1n[nH]c(NC(=O)NC(C)C)n1	–	–	–	–	–	–	·	·
Cc1ccc(OCCNc2ccc(C(F)(F)F)cc2[N+](=O)[O-])cc1	–	–	–	–	–	–	·	·
COCCNc1c2c(nc3ccccc13)CCC2	–	–	–	–	–	–	44	-40
c1cncc(N=c2scc(-c3cccc4ccccc34)n2CCCn2ccnc2)c1	–	–	–	–	8.2	–	–	–
c1ccc2c(SCc3cn4ccccc4n3)nncc2c1	–	·	–	–	7.7	–	39	-37

From PubChem
